Experimental data from PubChem BioAssay.
Calls of active or inactive are those of the source. Cut-off read from the data, not from the text of the source, unless noted: active = inhibition above about 42%; inactive = the rest.

Legend:
[1] = target: Nuclear receptor coactivator 3 (Homo sapiens) (UniProt Q9Y6Q9); experiment: SRC3 coactivator transcriptional activity inhibitors, confirmation, cell-based, luminescence, quadruplicate (AID 588792;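 active = mean inhibition over 43.08%, the solvent-only control mean plus 3 SD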;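 note: 0% = DMSO treated cells and 100% = gossypol at 36 µM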); conditions: HEK293 GAL4-SRC3 luciferase reporter, at 3.6 µM, stronger effect = higher value
[2] = tested on: transactivating tegument protein VP16 (Human herpesvirus 1), Gal4-VP16 luciferase reporter; experiment: VP16 transactivation inhibitors, counter-screen for SRC3 inhibitor project, cell-based, luminescence, high throughput (AID 588794; in the data active = inhibition above about 30%); conditions: mammalian cells, VP16-driven luciferase reporter luminescence; at 3.6 µM; stronger effect = higher value
[3] = target: Nuclear receptor coactivator 1 (Homo sapiens) (UniProt Q15788); experiment: SRC1 coactivator transcriptional activity inhibitors, confirmation, cell-based, luminescence, quadruplicate (AID 588820;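 active = mean inhibition above 46.68%, the untreated control wells mean plus 3 SD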;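 note: 0% = DMSO wells and 100% = gossypol 36 µM treated wells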); conditions: HEK293 GAL4-SRC1 luciferase reporter, at 3.6 µM, stronger effect = higher value
[4] = VP16 transactivation inhibitors, counter-screen for SRC1 inhibitor project, cell-based, luminescence, high throughput (AID 588824; in the data active = inhibition above about 25%); conditions: cell-based VP16 transactivation luciferase luminescence; at 3.6 µM; stronger effect = higher value
[5] = StAR promoter reporter inhibitors, counter-screen for LRH-1 inverse agonist project, cell-based, luminescence, high throughput (AID 651611; in the data active = inhibition above about 28%); conditions: StAR promoter luciferase reporter counterscreen, at 3.6 µM, stronger effect = higher value
[6] = target: Nuclear receptor subfamily 5 group A member 2 (Homo sapiens) (UniProt O00482); experiment: LRH-1 (NR5A2) inverse agonists, retest, confirmation, cell-based, luminescence (AID 651613); conditions: cell-based LRH-1 luciferase reporter, inverse agonism; at 3.6 µM; stronger effect = higher value;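 note: HEK293T cells co-transfected with LRH-1 and StAR promoter luciferase reporter; 0% = vehicle wells and 100% = parental cells lacking receptor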
[7] = target: Steroidogenic factor 1 (Homo sapiens) (UniProt Q13285); experiment: SF1 (NR5A1) inverse agonists, counter-screen for LRH-1 inverse agonist project, cell-based, luminescence, high throughput (AID 651614; in the data active = inhibition above about 44%;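 note: cells cotransfected with StAR promoter reporter and SF1 expression vector; 0% = vehicle on cells with receptor and 100% = vehicle on cells lacking receptor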); conditions: cell-based SF1 luciferase reporter, at 3.6 µM, stronger effect = higher value
[8] = VP16 transactivation reporter inhibitors, counter-screen for LRH-1 inverse agonist project, cell-based, luminescence, high throughput (AID 651615; in the data active = inhibition above about 33%); conditions: Gal4-VP16 luciferase reporter cells, at 3.6 µM, stronger effect = higher value
[9] = tested on: transactivating tegument protein VP16 (Human herpesvirus 1); experiment: VP16 transactivation reporter inhibitors, counter-screen for SRC2 inhibitor project, cell-based, luminescence, single concentration (AID 652007; in the data active = inhibition above about 36%); conditions: cell-based VP16 transactivation luciferase reporter, at 8.9 µM, stronger effect = higher value
[10] = target: Nuclear receptor coactivator 2 (Homo sapiens) (UniProt Q15596); experiment: SRC2 coactivator transcriptional activity inhibitors, confirmation, cell-based, luminescence, HEK293, triplicate (AID 652008;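 active = mean inhibition above 46.5%, the solvent-only control mean plus 3 SD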;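 note: 0% = DMSO-treated cells and 100% = Gossypol at 36 µM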); conditions: HEK293 GAL4-SRC2 luciferase reporter, at 8.9 µM, stronger effect = higher value
Chain of Nuclear receptor coactivator 2 (Homo sapiens) (Q15596 whole entry, looked up, the tested form may be a part): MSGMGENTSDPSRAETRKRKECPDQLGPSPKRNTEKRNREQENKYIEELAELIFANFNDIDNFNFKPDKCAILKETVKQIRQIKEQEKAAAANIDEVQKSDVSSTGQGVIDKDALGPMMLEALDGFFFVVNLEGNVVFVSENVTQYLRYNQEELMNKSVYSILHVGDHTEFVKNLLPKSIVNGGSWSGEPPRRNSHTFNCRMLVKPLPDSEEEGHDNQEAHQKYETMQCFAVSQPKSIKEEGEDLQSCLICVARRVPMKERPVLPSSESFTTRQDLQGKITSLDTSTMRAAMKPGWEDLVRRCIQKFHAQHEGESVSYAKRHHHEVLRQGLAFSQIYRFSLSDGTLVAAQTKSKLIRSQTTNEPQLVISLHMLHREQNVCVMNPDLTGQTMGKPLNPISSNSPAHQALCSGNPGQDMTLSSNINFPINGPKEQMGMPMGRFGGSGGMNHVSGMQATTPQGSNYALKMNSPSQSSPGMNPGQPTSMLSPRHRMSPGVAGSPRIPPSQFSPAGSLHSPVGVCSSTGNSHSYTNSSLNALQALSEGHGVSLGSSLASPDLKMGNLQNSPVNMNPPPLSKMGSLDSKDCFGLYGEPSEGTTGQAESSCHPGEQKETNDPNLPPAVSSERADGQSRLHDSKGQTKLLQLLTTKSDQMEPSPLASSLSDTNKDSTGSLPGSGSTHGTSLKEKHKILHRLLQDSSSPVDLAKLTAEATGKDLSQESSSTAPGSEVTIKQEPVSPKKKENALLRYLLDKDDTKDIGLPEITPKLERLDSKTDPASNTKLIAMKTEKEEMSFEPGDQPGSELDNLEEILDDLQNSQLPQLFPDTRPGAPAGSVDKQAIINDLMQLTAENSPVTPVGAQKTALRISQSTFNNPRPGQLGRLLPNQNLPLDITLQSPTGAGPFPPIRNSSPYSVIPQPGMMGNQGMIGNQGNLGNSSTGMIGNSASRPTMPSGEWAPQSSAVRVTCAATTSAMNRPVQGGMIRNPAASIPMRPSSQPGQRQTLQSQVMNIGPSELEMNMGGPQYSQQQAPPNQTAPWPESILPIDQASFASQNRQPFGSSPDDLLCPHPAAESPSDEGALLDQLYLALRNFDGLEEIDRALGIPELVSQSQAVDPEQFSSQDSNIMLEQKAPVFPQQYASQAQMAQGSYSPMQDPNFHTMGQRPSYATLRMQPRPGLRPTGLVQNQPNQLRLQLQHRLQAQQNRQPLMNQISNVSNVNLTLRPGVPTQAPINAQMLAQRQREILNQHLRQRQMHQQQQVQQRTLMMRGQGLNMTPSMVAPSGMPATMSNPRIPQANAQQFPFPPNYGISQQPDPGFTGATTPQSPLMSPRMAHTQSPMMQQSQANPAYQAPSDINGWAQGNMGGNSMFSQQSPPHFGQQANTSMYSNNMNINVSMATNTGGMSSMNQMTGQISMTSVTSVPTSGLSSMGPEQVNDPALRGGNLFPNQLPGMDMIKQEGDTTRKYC

Chain of Nuclear receptor coactivator 1 (Homo sapiens) (Q15788 whole entry, looked up, the tested form may be a part): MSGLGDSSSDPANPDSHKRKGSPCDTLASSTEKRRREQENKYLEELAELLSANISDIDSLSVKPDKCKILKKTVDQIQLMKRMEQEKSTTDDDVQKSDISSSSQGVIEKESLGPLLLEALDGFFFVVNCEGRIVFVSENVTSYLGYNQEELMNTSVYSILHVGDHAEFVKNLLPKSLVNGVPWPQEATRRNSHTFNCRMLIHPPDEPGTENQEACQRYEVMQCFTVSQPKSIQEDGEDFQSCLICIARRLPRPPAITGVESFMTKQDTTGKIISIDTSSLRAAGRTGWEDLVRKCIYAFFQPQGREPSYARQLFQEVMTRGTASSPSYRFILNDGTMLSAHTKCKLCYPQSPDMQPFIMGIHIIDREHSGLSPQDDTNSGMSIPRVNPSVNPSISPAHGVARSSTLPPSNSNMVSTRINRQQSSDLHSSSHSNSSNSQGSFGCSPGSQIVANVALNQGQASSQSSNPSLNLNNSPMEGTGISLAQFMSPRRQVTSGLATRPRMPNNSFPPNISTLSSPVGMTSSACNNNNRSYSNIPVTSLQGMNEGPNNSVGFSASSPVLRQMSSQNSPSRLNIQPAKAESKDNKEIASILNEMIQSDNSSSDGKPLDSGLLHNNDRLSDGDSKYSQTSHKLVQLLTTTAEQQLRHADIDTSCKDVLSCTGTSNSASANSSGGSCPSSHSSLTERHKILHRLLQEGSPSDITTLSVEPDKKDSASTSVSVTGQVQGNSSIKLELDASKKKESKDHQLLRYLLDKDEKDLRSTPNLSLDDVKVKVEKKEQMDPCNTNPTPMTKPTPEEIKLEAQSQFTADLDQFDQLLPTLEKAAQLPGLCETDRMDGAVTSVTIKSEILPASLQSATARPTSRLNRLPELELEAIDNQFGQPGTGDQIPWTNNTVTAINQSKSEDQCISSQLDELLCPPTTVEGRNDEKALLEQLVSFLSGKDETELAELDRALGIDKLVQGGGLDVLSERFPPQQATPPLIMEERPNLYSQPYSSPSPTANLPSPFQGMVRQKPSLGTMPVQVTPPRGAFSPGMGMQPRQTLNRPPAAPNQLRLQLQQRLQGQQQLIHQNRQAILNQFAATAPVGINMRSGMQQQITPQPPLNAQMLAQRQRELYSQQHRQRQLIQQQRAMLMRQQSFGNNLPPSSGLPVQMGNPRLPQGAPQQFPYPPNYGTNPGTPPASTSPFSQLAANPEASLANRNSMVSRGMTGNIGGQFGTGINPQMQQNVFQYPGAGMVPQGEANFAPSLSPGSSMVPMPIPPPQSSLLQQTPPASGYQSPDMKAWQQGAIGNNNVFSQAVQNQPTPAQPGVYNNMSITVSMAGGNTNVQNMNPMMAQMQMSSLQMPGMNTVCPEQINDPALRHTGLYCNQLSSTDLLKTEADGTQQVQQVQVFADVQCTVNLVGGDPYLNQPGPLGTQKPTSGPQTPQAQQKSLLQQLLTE
Chain of Nuclear receptor coactivator 3 (Homo sapiens) (Q9Y6Q9 whole entry, looked up, the tested form may be a part): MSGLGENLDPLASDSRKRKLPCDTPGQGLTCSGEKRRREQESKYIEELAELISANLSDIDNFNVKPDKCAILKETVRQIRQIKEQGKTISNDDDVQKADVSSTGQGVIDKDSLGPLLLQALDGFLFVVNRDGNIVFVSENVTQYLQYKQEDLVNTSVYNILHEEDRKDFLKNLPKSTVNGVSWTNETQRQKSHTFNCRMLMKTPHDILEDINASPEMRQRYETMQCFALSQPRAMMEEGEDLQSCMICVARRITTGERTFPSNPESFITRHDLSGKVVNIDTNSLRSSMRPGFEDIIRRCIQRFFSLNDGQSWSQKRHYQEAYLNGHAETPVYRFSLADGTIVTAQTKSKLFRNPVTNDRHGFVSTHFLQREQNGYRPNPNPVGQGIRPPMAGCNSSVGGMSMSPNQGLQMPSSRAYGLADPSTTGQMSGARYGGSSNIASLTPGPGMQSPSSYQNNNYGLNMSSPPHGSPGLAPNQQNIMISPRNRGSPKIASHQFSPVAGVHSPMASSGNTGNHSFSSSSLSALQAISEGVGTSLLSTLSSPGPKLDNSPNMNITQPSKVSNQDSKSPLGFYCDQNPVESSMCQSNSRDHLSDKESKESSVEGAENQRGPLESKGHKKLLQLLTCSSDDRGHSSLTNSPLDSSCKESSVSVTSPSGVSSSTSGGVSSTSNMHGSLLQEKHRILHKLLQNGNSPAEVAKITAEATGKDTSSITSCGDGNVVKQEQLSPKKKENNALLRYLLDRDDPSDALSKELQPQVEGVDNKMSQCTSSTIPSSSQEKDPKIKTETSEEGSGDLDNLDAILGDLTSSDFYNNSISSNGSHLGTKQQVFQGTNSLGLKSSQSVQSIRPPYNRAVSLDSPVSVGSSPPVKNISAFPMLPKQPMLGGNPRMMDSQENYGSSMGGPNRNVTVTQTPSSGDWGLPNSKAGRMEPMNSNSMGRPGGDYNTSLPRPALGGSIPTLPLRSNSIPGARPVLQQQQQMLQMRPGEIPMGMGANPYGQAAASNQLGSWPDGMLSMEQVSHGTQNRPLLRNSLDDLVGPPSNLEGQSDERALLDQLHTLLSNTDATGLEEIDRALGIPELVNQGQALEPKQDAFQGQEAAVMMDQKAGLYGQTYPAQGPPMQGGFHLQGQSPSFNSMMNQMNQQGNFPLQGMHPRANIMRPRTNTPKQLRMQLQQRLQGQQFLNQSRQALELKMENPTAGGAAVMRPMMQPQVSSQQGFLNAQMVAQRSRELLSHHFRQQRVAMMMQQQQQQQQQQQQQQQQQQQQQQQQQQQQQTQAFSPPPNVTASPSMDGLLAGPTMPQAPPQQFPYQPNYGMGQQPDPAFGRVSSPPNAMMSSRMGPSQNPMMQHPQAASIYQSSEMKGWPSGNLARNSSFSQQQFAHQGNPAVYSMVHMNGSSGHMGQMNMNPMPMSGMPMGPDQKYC
Chain of Nuclear receptor subfamily 5 group A member 2 (Homo sapiens) (O00482 whole entry, looked up): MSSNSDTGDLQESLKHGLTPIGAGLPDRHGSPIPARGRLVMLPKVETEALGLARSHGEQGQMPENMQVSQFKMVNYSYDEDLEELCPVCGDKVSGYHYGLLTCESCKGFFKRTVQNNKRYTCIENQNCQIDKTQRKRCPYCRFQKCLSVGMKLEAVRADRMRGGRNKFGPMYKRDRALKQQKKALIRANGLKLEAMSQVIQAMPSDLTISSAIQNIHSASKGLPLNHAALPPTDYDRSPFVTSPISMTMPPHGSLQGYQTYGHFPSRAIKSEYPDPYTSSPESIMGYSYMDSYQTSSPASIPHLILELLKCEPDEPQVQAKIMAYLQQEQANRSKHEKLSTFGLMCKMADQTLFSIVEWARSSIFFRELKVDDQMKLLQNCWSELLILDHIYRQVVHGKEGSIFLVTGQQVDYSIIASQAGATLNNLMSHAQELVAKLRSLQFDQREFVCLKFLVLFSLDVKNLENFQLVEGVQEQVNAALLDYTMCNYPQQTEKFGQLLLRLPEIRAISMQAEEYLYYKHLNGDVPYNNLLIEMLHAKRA

Row | Compound | inhibition [1] | inhibition [2] | inhibition [3] | inhibition [4] | inhibition [5] | inhibition [6] | inhibition [7] | inhibition [8] | inhibition [9] | inhibition [10]
1 | Nc1ccc(Oc2cccc(Oc3ccc(N)cc3)c2)cc1 | 43.4% (active) | 29.6% (active) | 24.3% (inactive) | 27.6% (active) | 47.8% (active) | 75.6% (active) | 67.8% (active) | 47.5% (active) | 88.8% (active) | 92.8% (active)
2 | O=C(CN1C(=O)c2ccccc2S1(=O)=O)c1ccc(Cl)cc1Cl | 65.8% (active) | 71.5% (active) | 8.08% (inactive) | 62.5% (active) | 67.9% (active) | 55.3% (active) | 73% (active) | 57.4% (active) | 81.2% (active) | 83.7% (active)
3 | CCOc1cccc(/C=N/NC(=S)Nc2ccccc2[N+](=O)[O-])c1O | 70.3% (active) | 57.6% (active) | 44.9% (inactive) | 38.2% (active) | 66.1% (active) | 22.9% (inactive) | 65.2% (active) | 54% (active) | 39.7% (active) | 73.3% (active)
4 | CC(C)c1ccc(-n2c(-c3ccccc3)c[n+]3c2CCc2ccccc2-3)cc1 | 72.4% (active) | 84% (active) | 63.6% (active) | 84.4% (active) | 76.3% (active) | 108% (active) | 91.6% (active) | 90.1% (active) | 60.1% (active) | 71.4% (active)
5 | Cc1ccc(C(=O)O/N=C(\N)c2ccccn2)c(C)c1 | 60% (active) | 42.3% (active) | 15% (inactive) | 28.9% (active) | 33.2% (active) | 9.46% (inactive) | 36.5% (inactive) | 13.6% (inactive) | 71.3% (active) | 86% (active)
